Experimental data: PubChem BioAssay

experiment: E. coli growth modulation, two-sided OD650, primary screen, E. coli filamentation project, strain DRC41, 24 h (AID 1093); details: OD650, 24 h, higher = more signal, called active from +8 up or from −8 down;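 further: MC1000 strain lacking acrAB efflux and sulA so SOS filamentation is blocked; test concentration not given here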

z-score, inactive:
COCCOC(=O)N1C(=O)[C@@]2(c3cc(C#CCNC(N)=O)ccc31)[C@H](C(=O)NC[C@H](O)c1ccccc1)[C@H]1C(=O)O[C@H](c3ccccc3)[C@H](c3ccccc3)N1[C@@H]2c1ccc(OCCO)cc1 0.383, COC(=O)[C@@]1(Cc2ccc(F)cc2)[C@H]2c3cc(C(=O)N(C)C)n(CCn4cc([N+](=O)[O-])nc4C)c3C[C@H]2CN1C(=O)c1ccccc1 -1.66, CN(C)CCCCNC(=O)[C@H]1C[C@H]2C(=O)N[C@@H](Cc3ccccc3)C(=O)N2[C@H]1c1cccc(OCCO)c1 1.13, CCCCN1CC=CC23O[C@@H]4/C=C\CCC(C)OC(=O)C4[C@H]2C(=O)N(C(C)CO)[C@@H]3C1=O (stereo not given in full) -0.182, CCCCC(=C=CC[C@@H](O)c1cccc(OCCO)c1)CCO 0.863, CN1C=C(C(=O)OCCS(C)(=O)=O)C(C(=O)OCCS(C)(=O)=O)=CC(CCCO)=CC1c1ccc(CN2CCCC2)cc1 (stereo not given) 0.0324, C#CCN(C/C=C/c1ccccc1)[C@H](CO[Si](C)(C)C(C)(C)C)c1ccccc1 -0.347, O=C1O[C@H](c2ccccc2)[C@H](c2ccccc2)N2[C@H]1[C@@H](C(=O)N1CCN(c3ncccn3)CC1)[C@]1(C(=O)Nc3ccccc31)[C@H]2c1ccc(O)cc1 0.913, [N-]=[N+]=NCc1ccccc1[C@@H]1OC(c2ccc(OCCCO)cc2)=N[C@]1(Cc1ccccc1)C(=O)NCc1ccccc1 0.615, C=CCOC(=O)[C@H]1[C@@H]2C(=O)O[C@@H](c3ccccc3)[C@@H](c3ccccc3)N2[C@@H](c2ccc(OCCOC(=O)[C@@H]3C[C@@H]4C(=O)N[C@@H](CC(C)C)C(=O)N4[C@@H]3c3ccc(O)cc3)cc2)[C@]12C(=O)Nc1ccc(I)cc12 0.452, CC(C)CNC(=O)[C@@]1(C)c2ccccc2C(=O)N(Cc2cc(F)cc(C(F)(F)F)c2)[C@H]1c1ccc(CO)cc1 0.149, NCCCC[C@@H]1NC(=O)[C@H]2C[C@@H](C(=O)O)[C@@H](c3cccc(OCCO)c3)N2C1=O -1.31, CC(C)C[C@@H]1NC(=O)[C@H]2C[C@@H](C(=O)NCCCCCNC(=O)CS)[C@@H](c3ccc(O)cc3)N2C1=O 0.488, CO[C@H]1O[C@H](CO)[C@@H](OC(=O)Nc2ccccc2)[C@@H]2OC(=O)[C@H](Cc3ccccc3)C/C=C/C[C@@H](Cc3ccccc3)C(=O)O[C@@H]12 0.588, CC(C)CNC(=O)[C@@H]1c2ccccc2C(=O)N(Cc2ccccc2Cl)[C@H]1c1ccc(CO)cc1 0.534, CCc1cccc(NC(=O)O[C@H]2[C@H](OC(=O)Nc3ccc4c(c3)OCO4)[C@H](OC(=O)Nc3ccc4c(c3)OCO4)[C@@H](OC)O[C@@H]2CO)c1 0.641, CCN(CC)c1ccc(N2CC=CC34O[C@@H]5C=CCOC(=O)[C@@H]5[C@H]3C(=O)N(CCCO)[C@@H]4C2=O)cc1 (stereo not given in full) 1.6, C=C(CCCC)/C(=C/C[C@H](OC(C)=O)c1cccc(OCCO)c1)c1cc(C(=O)OC)ccc1OC 1.01, C=C(COC)/C(=C/C[C@H](OC(=O)c1ccncc1)c1ccc(OCCO)cc1)c1cc(C(=O)OC)ccc1OC 1.59, NC(=O)NCC#Cc1ccc2c(c1)[C@]1(C(=O)N2)[C@H](C(=O)Nc2nc3ccccc3s2)[C@H]2C(=O)O[C@H](c3ccccc3)[C@H](c3ccccc3)N2[C@@H]1c1ccc(OCCO)cc1 0.976, C=CCNC(=O)[C@H]1[C@@H]2C(=O)O[C@@H](c3ccccc3)[C@@H](c3ccccc3)N2[C@@H](c2ccc(O)cc2)[C@]12C(=O)Nc1ccc(C#CC3=CCCCC3)cc12 -0.197, C=CCC(OC(C)=O)[C@@H]1[C@@H](N(Cc2cccc3ccccc23)C(=O)c2ccc(-c3ccccc3)cc2)c2cc(OCCCO)ccc2N1C(=O)c1ccc2ccccc2n1 (stereo not given in full) -0.747, O=C1c2ccccc2[C@](Cc2ccccc2I)(C(=O)O)[C@H](c2ccc(CO)cc2)N1Cc1ccccc1 0.66, CC(C)[C@@H](C(=O)O)n1cc(-c2ccccc2)nn1 -1.44, C/C=C/CN(C(=O)C#Cc1ccccc1)[C@H](CO[Si](C)(C)C(C)(C)C)c1ccccc1 2.76
